Data taken from PubChem BioAssay (EPA / NIEHS).
Some compounds were tested as several samples or in several runs, with calls that do not always agree. The source made the active and inactive calls. How the source made its calls: active means hit-call score of the fitted dose curve at least 0.9, where 1 is the maximum; inactive means score below 0.9.

Key:
[1] = read-out: flavin-containing dimethylaniline monooxygenases 3 (FMO3), FMO3 (gene 2328); experiment: LTEA_HepaRG_FMO3: Life Technologies and Expression Analysis (LTEA) Assay for flavin-containing dimethylaniline monooxygenases 3 (FMO3) using HepaRG (AID 2283453); details: mRNA level, 48 h; actives raise or lower the signal
In short: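 Differentiated HepaRG cells in serum-free induction medium, exposed 48 h in duplicate to 8 half-log concentrations up to 100 uM in 0.5% DMSO. FMO3 mRNA by qRT-PCR, normalized to ACTB, GAPDH, POLR2A; bidirectional fit vs DMSO.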

[2] = read-out: Cytochrome P450 (CYP1A1), CYP1A1 (gene 1543); experiment: LTEA_HepaRG_CYP1A1: Life Technologies and Expression Analysis (LTEA) Assay for Cytochrome P450 (CYP1A1) using HepaRG (AID 2283454); details: mRNA level, 48 h; actives raise or lower the signal
In short: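 Induction of CYP1A1 mRNA in a human hepatic cell line was measured 48 h after dosing, with 1 mM phenobarbital as induction positive control and 0.5% DMSO vehicle as baseline for bidirectional curve fitting.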

[3] = read-out: CFLAR gene, CFLAR (gene 8837); experiment: LTEA_HepaRG_CFLAR: Life Technologies and Expression Analysis (LTEA) Assay for CFLAR gene using HepaRG (AID 2283455); details: mRNA level, 48 h; actives raise or lower the signal
In short: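 Differentiated HepaRG cells in serum-free induction medium were exposed 48 h in duplicate to eight half-log concentrations up to 100 uM in 0.5% DMSO; mRNA measured by TaqMan qRT-PCR, normalized to ACTB, GAPDH, POLR2A; bidirectional fitting versus DMSO.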

[4] = read-out: Forkhead box O1 (FOXO1), FOXO1 (gene 2308); experiment: LTEA_HepaRG_FOXO1: Life Technologies and Expression Analysis (LTEA) Assay for Forkhead box O1 (FOXO1) using HepaRG (AID 2283456); details: mRNA level, 48 h; actives raise or lower the signal
In short: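 Differentiated HepaRG cells, in serum-free induction medium with 0.5% DMSO, exposed 48 h in duplicate to 8-point half-log series from 100 uM. FOXO1 mRNA measured by TaqMan qRT-PCR, normalized to ACTB, GAPDH, POLR2A; bidirectional fit versus DMSO.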

[5] = CEETOX_H295R_TESTO: CeeTox H295R High-throughput Steroidogenesis Assay for Testosterone (TESTO) (AID 2283457); details: actives raise or lower the signal;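 on AC50: cells exposed to chemicals for 48 h before medium collection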
In short: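 Testosterone synthesis is assessed in human adrenocortical H295R cells after 48 h of chemical exposure, using HPLC-MS/MS of extracted medium. Activity is fitted in both directions against DMSO control.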

[6] = read-out: growth arrest and DNA damage 45 (GADD45A), GADD45A (gene 1647); experiment: LTEA_HepaRG_GADD45A: Life Technologies and Expression Analysis (LTEA) Assay for growth arrest and DNA damage 45 (GADD45A) using HepaRG (AID 2283458); details: mRNA level, 48 h; actives raise or lower the signal
In short: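 Cells plated and cultured 48 h, switched to serum-free induction medium, then dosed for 48 h (100 uM top, half-log dilutions, 0.5% DMSO). RNA was isolated and transcript measured by Fluidigm qRT-PCR.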

[7] = read-out: Forkhead box O3 (FOXO3), FOXO3 (gene 2309); experiment: LTEA_HepaRG_FOXO3: Life Technologies and Expression Analysis (LTEA) Assay for Forkhead box O3 (FOXO3) using HepaRG (AID 2283459); details: mRNA level, 48 h; actives raise or lower the signal
In short: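 Differentiated human HepaRG cells, 48 h post-plating, exposed in duplicate for 48 h in serum-free induction medium; 8-point half-log series from 100 uM in 0.5% DMSO. FOXO3 mRNA by TaqMan qRT-PCR, normalized to ACTB/GAPDH/POLR2A; bidirectional fit versus DMSO.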

[8] = read-out: ABC Transporter (ABCB1), ABCB1 (gene 5243); experiment: LTEA_HepaRG_ABCB1: Life Technologies and Expression Analysis (LTEA) Assay for ABC Transporter (ABCB1) using HepaRG (AID 2283460); details: mRNA level, 48 h; actives raise or lower the signal
In short: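 HepaRG cells exposed in duplicate for 48 h in serum-free induction medium to eight half-log concentrations up to 100 uM in 0.5% DMSO. ABCB1 mRNA quantified by qRT-PCR, normalised to ACTB, GAPDH and POLR2A; fitted bidirectionally versus DMSO.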

[9] = read-out: growth arrest and DNA damage 45 (GADD45B), GADD45B (gene 4616); experiment: LTEA_HepaRG_GADD45B: Life Technologies and Expression Analysis (LTEA) Assay for growth arrest and DNA damage 45 (GADD45B) using HepaRG (AID 2283461); details: mRNA level, 48 h; actives raise or lower the signal
In short: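 Values are bidirectional concentration-response fits against 0.5% DMSO controls. Underlying data: qRT-PCR mRNA levels in human HepaRG liver cells treated 48 h in serum-free induction medium, eight concentrations topping at 100 uM.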

[10] = read-out: ABC Transporter (ABCC3), ABCC3 (gene 8714); experiment: LTEA_HepaRG_ABCC3: Life Technologies and Expression Analysis (LTEA) Assay for ABC Transporter (ABCC3) using HepaRG (AID 2283462); details: mRNA level, 48 h; actives raise or lower the signal
In short: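 Differentiated HepaRG liver cells receive test chemicals at eight concentrations (max 100 uM) for 48 h. Expression of ABCC3 is quantified by qRT-PCR against ACTB, GAPDH and POLR2A, and activity is fitted in both directions against the DMSO control.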

[11] = read-out: ABC Transporter (ABCB11), ABCB11 (gene 8647); experiment: LTEA_HepaRG_ABCB11: Life Technologies and Expression Analysis (LTEA) Assay for ABC Transporter (ABCB11) using HepaRG (AID 2283463); details: mRNA level, 48 h; actives raise or lower the signal
In short: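 Differentiated human HepaRG cells in serum-free induction medium, dosed in duplicate for 48 h. Eight-point half-log series from 100 uM in 0.5% DMSO; ABCB11 mRNA by qRT-PCR, normalized to ACTB, GAPDH, POLR2A, fitted bidirectionally versus DMSO.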

[12] = read-out: ABC Transporter (ABCC2), ABCC2 (gene 1244); experiment: LTEA_HepaRG_ABCC2: Life Technologies and Expression Analysis (LTEA) Assay for ABC Transporter (ABCC2) using HepaRG (AID 2283464); details: mRNA level, 48 h; actives raise or lower the signal
In short: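 Gene expression of ABCC2 was determined by qRT-PCR in HepaRG cells exposed 48 h to chemicals (highest 100 uM, half-log dilutions). Activity was fitted in both directions relative to 0.5% DMSO vehicle.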

[13] = read-out: Broad substrate specificity ATP-binding cassette transporter ABCG2 (Homo sapiens) (UniProt Q9UNQ0); experiment: LTEA_HepaRG_ABCG2: Life Technologies and Expression Analysis (LTEA) Assay for ABC Transporter (ABCG2) using HepaRG (AID 2283465); details: mRNA level, 48 h; actives raise or lower the signal
In short: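 Differentiated HepaRG cells were exposed for 48 h in serum-free induction medium to 8 half-log concentrations, top 100 uM, in 0.5% DMSO. ABCG2 mRNA was measured by qRT-PCR, normalized to ACTB, GAPDH and POLR2A, with bidirectional fitting versus DMSO.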

[14] = read-out: ATP-citrate lyase (ACLY), ACLY (gene 47); experiment: LTEA_HepaRG_ACLY: Life Technologies and Expression Analysis (LTEA) Assay for ATP-citrate lyase (ACLY) using HepaRG (AID 2283466); details: mRNA level, 48 h; actives raise or lower the signal
In short: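 Differentiated HepaRG cells exposed 48 h in serum-free induction medium to eight half-log concentrations up to 100 uM in 0.5% DMSO, duplicates. Transcript measured by Fluidigm TaqMan qRT-PCR, normalized to ACTB, GAPDH, POLR2A; bidirectional fit versus DMSO.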

[15] = read-out: Peroxisomal acyl-coenzyme A oxidase 1 (ACOX1) gene, ACOX1 (gene 51); experiment: LTEA_HepaRG_ACOX1: Life Technologies and Expression Analysis (LTEA) Assay for Peroxisomal acyl-coenzyme A oxidase 1 (ACOX1) gene using HepaRG (AID 2283467); details: mRNA level, 48 h; actives raise or lower the signal
In short: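 HepaRG cells, plated 48 h then switched to serum-free induction medium, were exposed in duplicate for 48 h to 8-point half-log concentrations up to 100 uM in 0.5% DMSO. ACOX1 mRNA was measured by qRT-PCR, normalized to ACTB/GAPDH/POLR2A, and fitted bidirectionally versus DMSO.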

[16] = read-out: Alkaline Phosphatase, Placental (ALPP) gene, ALPP (gene 250); experiment: LTEA_HepaRG_ALPP: Life Technologies and Expression Analysis (LTEA) Assay for Alkaline Phosphatase, Placental (ALPP) gene using HepaRG (AID 2283468); details: mRNA level, 48 h; actives raise or lower the signal
In short: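 Expression of ALPP was quantified by qRT-PCR against three housekeeping genes in human HepaRG cultures treated for 48 h with an eight-point concentration series up to 100 uM. Activity in either direction was fitted relative to 0.5% DMSO.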

[17] = read-out: Bcl-2 (BAD) gene, BAD (gene 572); experiment: LTEA_HepaRG_BAD: Life Technologies and Expression Analysis (LTEA) Assay for Bcl-2 (BAD) gene using HepaRG (AID 2283469); details: mRNA level, 48 h; actives raise or lower the signal
In short: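 Differentiated HepaRG cells were exposed in duplicate in 0.5% DMSO for 48 h to eight-point half-log concentrations up to 100 uM. BAD mRNA was measured by Fluidigm TaqMan qRT-PCR, normalized to ACTB, GAPDH and POLR2A, and fitted bidirectionally against DMSO.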

[18] = read-out: Bcl-2 (BAX) gene, BAX (gene 581); experiment: LTEA_HepaRG_BAX: Life Technologies and Expression Analysis (LTEA) Assay for Bcl-2 (BAX) gene using HepaRG (AID 2283470); details: mRNA level, 48 h; actives raise or lower the signal
In short: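 HepaRG (human liver), 48 h exposure, duplicate wells. 8-pt curve, half-log from 100 uM, 0.5% DMSO. BAX transcript by TaqMan qRT-PCR; ACTB/GAPDH/POLR2A normalization; gain or loss vs DMSO baseline.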

[19] = read-out: adenosine kinase (ADK) gene, ADK (gene 132); experiment: LTEA_HepaRG_ADK: Life Technologies and Expression Analysis (LTEA) Assay for adenosine kinase (ADK) gene using HepaRG (AID 2283471); details: mRNA level, 48 h; actives raise or lower the signal
In short: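 Read-out is ADK transcript level measured by qRT-PCR and normalised to three housekeeping genes. Cells are human HepaRG, dosed for 48 h at up to 100 uM in 0.5% DMSO. Gain or loss of signal is fitted against DMSO controls.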

[20] = read-out: Alpha-fetoprotein (AFP) gene, AFP (gene 174); experiment: LTEA_HepaRG_AFP: Life Technologies and Expression Analysis (LTEA) Assay for Alpha-fetoprotein (AFP) gene using HepaRG (AID 2283472); details: mRNA level, 48 h; actives raise or lower the signal
In short: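 HepaRG, single lot; 48 h post-plating -> serum-free induction medium; cpd 8-pt, 100 uM top, half-log, 0.5% DMSO, duplicate, 48 h. RNA -> qRT-PCR AFP, norm ACTB/GAPDH/POLR2A. Bidirectional fit vs DMSO.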

Measured: AC50

Sequence of Broad substrate specificity ATP-binding cassette transporter ABCG2 (Homo sapiens) (Q9UNQ0 whole entry, looked up): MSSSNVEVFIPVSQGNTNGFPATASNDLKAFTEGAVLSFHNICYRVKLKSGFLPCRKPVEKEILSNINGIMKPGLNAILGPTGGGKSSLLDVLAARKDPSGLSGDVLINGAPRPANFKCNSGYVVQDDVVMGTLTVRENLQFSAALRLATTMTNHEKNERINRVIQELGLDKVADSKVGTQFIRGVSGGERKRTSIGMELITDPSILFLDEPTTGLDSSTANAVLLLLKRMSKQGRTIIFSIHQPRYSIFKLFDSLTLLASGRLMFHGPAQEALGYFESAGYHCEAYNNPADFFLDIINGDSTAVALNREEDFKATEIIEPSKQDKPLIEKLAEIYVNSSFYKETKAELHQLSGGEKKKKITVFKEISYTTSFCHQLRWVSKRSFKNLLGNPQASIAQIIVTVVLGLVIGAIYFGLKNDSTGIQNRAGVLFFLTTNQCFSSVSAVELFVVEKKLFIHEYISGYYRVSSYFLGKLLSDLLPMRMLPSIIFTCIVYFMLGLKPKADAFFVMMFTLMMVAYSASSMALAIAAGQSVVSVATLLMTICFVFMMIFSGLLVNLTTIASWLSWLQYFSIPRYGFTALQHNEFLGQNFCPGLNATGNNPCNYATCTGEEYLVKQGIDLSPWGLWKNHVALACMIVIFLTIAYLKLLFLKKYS

CN(C)C(=O)Nc1ccc(Cl)c(Cl)c1
active: [1] 50 µM | [2] 27 µM | [5] 28.1 µM | [7] 22.2 µM | [9] 66.5 µM | [11] 50 µM | [13] 36.4 µM | [20] 50 µM
inactive: all other assays above

CC(C)(c1ccc(O)cc1)c1ccc(O)cc1
inactive: [1] | [2] | [3] | [4] | [5] | [6] | [7] | [8] | [9] | [10] | [11] | [12] | [13] | [14] | [15] | [16] | [17] | [18] | [19] | [20]
active: [2] 11.7 µM | [5] 3.57 µM | [8] 50 µM | [15] 0.199 µM

CCCCCOC(=O)COc1cc(N2C(=O)C3=C(CCCC3)C2=O)c(F)cc1Cl
active: [2] 0.00329 µM
not listed: [5]
inactive: all other assays above

CCCCOCCOCCOCc1cc2c(cc1CCC)OCO2
active: [2] 12.9 µM | [8] 4.01 µM | [12] 7.48 µM | [13] 8.84 µM | [20] 33.3 µM
inactive: all other assays above

CC(=O)S[C@@H]1CC2=CC(=O)CC[C@]2(C)[C@H]2CC[C@@]3(C)[C@@H](CC[C@@]34CCC(=O)O4)[C@H]12
active: [1] 60.3 µM | [5] 0.828 µM | [11] 67 µM | [15] 50 µM | [19] 50 µM | [20] 43.4 µM
inactive: all other assays above
